Where “and” joins values, the source holds several entries; their conditions need not be identical. Equal entries are not always repeated. Calls of active or inactive are those of the source. How the source made its calls: active means hit-call score of the fitted dose curve at least 0.9, where 1 is the maximum; inactive means score below 0.9.
These molecules were tested on Thyroid Hormone Responsive (THRSP), THRSP (gene 7069) (assay: LTEA_HepaRG_THRSP: Life Technologies and Expression Analysis (LTEA) Assay for Thyroid Hormone Responsive (THRSP) using HepaRG (AID 2283536)). Details: mRNA level, 48 h; actives raise or lower the signal.
Experimental: LTEA_HepaRG is a cell based, multiplexed-readout assay that uses HepaRG, a human liver cell line, with measurements taken at 48 hours after chemical dosing on a 96-well plate.LTEA_HepaRG_THRSP is one of 102 assay component(s) measured in the LTEA HepaRG cell culture assay. It is a marker of NR mediated metabolism.Data from the assay component LTEA_HepaRG_THRSP was analyzed into 1 endpoint. This assay endpoint, LTEA_HepaRG_THRSP, was analyzed with bidirectional fitting relative to DMSO as the negative control and baseline of activity. Using a type of inducible reporter, measures of mRNA induction for gain or loss-of-signal activity can be used to understand regulation of transcription factor activity. To generalize the intended target to other relatable targets, this assay endpoint is annotated to the growth factor intended target family, where the subfamily is NR mediated metabolism.
A total of 1060 chemcials from the ToxCast library were tested in eight-point concentration-response experiments. Cell culture and cytotoxicity assays were conducted at Thermo Fisher Scientific's Custom Services facility (Madison, WI). A single lot of human HepaRG cells (Thermo Fisher Scientific, Frederick, MD) was used for the cell culture experiments. 96-well format collagen type I coated plates of human HepaRG cells were prepared using established methods. Briefly, cryopreserved HepaRG cells were thawed, plated at a density of approximately 100,000 cells/well in HepaRG Thaw, Plate, and General Purpose media (HPRG770, Thermo Fisher Scientific), and incubated for 48 hours. 0.5% DMSO was selected as vehicle control to balance the requisite need of DMSO in HepaRG cultures to maintain differentiation (for example, baseline metabolism, proportions of hepatocytes vs. cholangiocytes), while enabling further hepatic receptor pathway activation (for example, PXR and CAR) in response to chemical exposure. 48 hours after plating, the culture medium was replaced with HepaRG Serum-Free Incudtion Media. Cells were exposed to each test chemical in duplicate and maintained in CO2 incubators for another 48 hours. Chemical plates were thawed to room temperature and 200x concentrations of treatment groups were prepared. 8-point conentration-reponse curves were made with the highest exposure at 100 uM, followed by half-log dilutions, all in 0.5% DMSO. Each test plate contained variouse controls, induction positive controls (1mM phenobarbital), cytotoxicity positive controls ([…] aflatoxin B1), vehicle controls (0.5% DMSO), and total lysis controls (0.5% DMSO). Cell morphology images were taken using an Essen IncuCyte FLR automated microscope, with six 96-well plates imaged in about 24 minutes. Images were captured and exported and JPEG files. Spent culture media was transfered to black-well plates for the LDH assay, and remaining media was sorted at -80 C for later use. Cells were treated with RLT buffer and frozen until shipped for gene expression analysis. Total RNA was isolated from the cell suspension in 75 uL of Buffer RLT (Qiagen, Germantown, MD 20874) by Quintiles/Expression Analysis (Durham, NC) using a custom isolation procedure. Total RNA from each plate well was transferred to a preamplification plate. Fluidigm's 96.96 Dynamic ArrayTM (Fluidigm, Amsterdam, the Netherlands) technology was used for gene expression analyses by quantitative reverse transcription polymerase chain reaction (qRT-PCR, performed by Quintiles/Expression Analysis, Durham, NC)89. Standard TaqManTM Assays (Applied Biosystems/ThermoFisher Scientific, Foster City, CA) were used to assess the expression of 93 genes selected based on their selectivity and sensitivity to important hepatic receptors known to be modulated by environmental chemicals; importance in human hepatocyte functionality; and hepatotoxicity. […]
For `CC1(C)C(C=C(Cl)Cl)C1C(=O)OCc1cccc(Oc2ccccc2)c1` (stereo not given), the outcome was “inactive”. For `C#CCOC(=O)[C@@H](C)Oc1ccc(Oc2ncc(Cl)cc2F)cc1`, the outcome was “inactive”. In the case of `CCCN(CCC)c1c([N+](=O)[O-])cc(C(F)(F)F)c(N)c1[N+](=O)[O-]`, the AC50 is reported as 22.5 µM (active). In the case of `COC(=O)c1ccc(I)cc1S(=O)(=O)NC(=O)Nc1nc(C)nc(OC)n1`, the outcome is reported as “inactive”. With `CCOC(=O)c1ccc(O)cc1` the outcome was “inactive”. `COc1c(Cl)ccc(Cl)c1C(=O)O` was tested, and the outcome was “inactive”. In the case of `CCOC(=O)COc1cc(-n2ncc(C(F)(F)F)c(C)c2=O)c(F)cc1Cl`, the outcome is reported as “inactive”. In the case of `CCOC(=O)C(C)Oc1ccc(Oc2nc3ccc(Cl)cc3o2)cc1` (stereo not given), the outcome is reported as “inactive”. `S=C([S-])NCCNC(=S)[S-].[Mn+2]` was tested, and the AC50 was 0.835 µM (active). With `O=C(O)c1ccccc1` the outcome was “inactive”. For `O=C(Nc1ccc([N+](=O)[O-])cc1Cl)c1cc(Cl)ccc1O`, the outcome was “inactive”. `CCCCCOC(=O)COc1cc(N2C(=O)C3=C(CCCC3)C2=O)c(F)cc1Cl` was tested, and the outcome was “inactive”. In the case of `CCOC(=O)NCCOc1ccc(Oc2ccccc2)cc1`, the AC50 is reported as 75.8 µM (active). In the case of `CC(C)(C)[C@@H](O)[C@@H](Cc1ccc(Cl)cc1)n1cncn1`, the AC50 is reported as 32.7 µM (active). For `CCNc1nc(N)nc(Cl)n1`, the outcome was “inactive”. `COCCO` was tested, and the outcome was “inactive”. In the case of `CCCCC(CC)CN1C(=O)C2C3C=CC(C3)C2C1=O` (stereo not given), the AC50 is reported as 22.9 µM (active). In the case of `CCSC(=O)N(CC(C)C)CC(C)C`, the outcome is reported as “inactive”. For `CCN(CC)C(=O)c1cccc(C)c1`, the outcome was “inactive”. With `CCCCOC(=O)C(C)Oc1ccc(Oc2ccc(C(F)(F)F)cn2)cc1` (stereo not given) the outcome was “inactive”. With `S=C(S)NCCNC(=S)S.[Mn+2].[S-]C([S-])=NCCN=C([S-])[S-].[Zn+2]` the AC50 was 699 nM (active) and 352 nM (active) and 513 nM (active). For `CC(=O)[C@H]1CC[C@H]2[C@@H]3CCC4=CC(=O)CC[C@]4(C)[C@H]3CC[C@]12C`, the outcome was “inactive”. In the case of `OB(O)O`, the outcome is reported as “inactive”. For `CCC(C)OC(=O)N1CCCCC1CCO` (stereo not given), the outcome was “inactive”. In the case of `C=CCOC(Cn1ccnc1)c1ccc(Cl)cc1Cl` (stereo not given), the AC50 is reported as 36.2 µM (active). With `O=C(c1ccccc1)C1CCCCC1` the outcome was “inactive”. For `CSC(=O)c1cccc2nnsc12`, the outcome was “inactive”. In the case of `C#C[C@]1(O)CC[C@H]2[C@@H]3CCC4=CC(=O)CC[C@@H]4[C@H]3CC[C@@]21CC`, the AC50 is reported as 0.0275 µM (active). `C[C@]12CC[C@@H]3c4ccc(O)cc4C[C@@H](CCCCCCCCCS(=O)CCCC(F)(F)C(F)(F)F)[C@H]3[C@@H]1CC[C@@H]2O` (stereo not given in full) was tested, and the AC50 was 13.7 µM (active). With `CCCCC(CC)COC(=O)c1ccccc1C(=O)O` (stereo not given) the outcome was “inactive”. In the case of `Cc1nn(C)c(Oc2ccccc2)c1C=NOCc1ccc(C(=O)OC(C)(C)C)cc1`, the AC50 is reported as 3.57 µM (active). `c1ccc2[nH]c(-c3cscn3)nc2c1` was tested, and the outcome was “inactive”. For `CC(C)(c1ccc(O)cc1)c1ccc(O)cc1`, the outcome was “inactive”. `N[C@@H](Cc1cc(I)c(Oc2ccc(O)c(I)c2)c(I)c1)C(=O)O` was tested, and the AC50 was 67.4 µM (active). In the case of `CC(=O)S[C@@H]1CC2=CC(=O)CC[C@]2(C)[C@H]2CC[C@@]3(C)[C@@H](CC[C@@]34CCC(=O)O4)[C@H]12`, the AC50 is reported as 36.5 µM (active). In the case of `CCCCOCCOCCOCc1cc2c(cc1CCC)OCO2`, the AC50 is reported as 10.7 µM (active). In the case of `CC(C)CCCCCCc1ccc(O)cc1`, the outcome is reported as “inactive”. `COC(=O)CSc1cc(N=c2sc(=O)n3n2CCCC3)c(F)cc1Cl` was tested, and the outcome was “inactive”. In the case of `O=C(O)C1(C(=O)Nc2ccc(Cl)cc2Cl)CC1`, the AC50 is reported as 78 µM (active). `C[C@]12C[C@H](O)[C@H]3[C@@H](CCC4=CC(=O)CC[C@@]43C)[C@@H]1CC[C@@H]2C(=O)CO` was tested, and the AC50 was 50 µM (active).

Reference: PubChem BioAssay (EPA / NIEHS)
